Usually inhibition stands for the change of the read-out against control, counted positive when it falls.

The nature of assay [1]: inhibitors of TNFa-induced NFkB p65 translocation, primary screen, imaging, HUVEC, MLSMR starter and 10KST1 sets (AID 438;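 active = inhibition above 20% together with a positive visual image hit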;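 also: compound added about 3h40 before a 20 min TNFalpha stimulation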;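 as to inhibition: signal is the nuclear over cytoplasmic p65 intensity ratio per well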). To be noted: HUVEC TNFa-induced p65 nuclear translocation; cell count: measured here: nuclei count (cytotoxicity indicator), at 2.08 µM; inhibition: at 2 µM, stronger effect = higher value, 0% TNFa-plus-vehicle, 100% no-TNFa wells.
Assay [2] in a line: reduction of polyQ htt aggregates in cells – imaging, exon1htt(103Q)mCFP cells, high-content imaging, primary screen (AID 483;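 active = visual image review flags a hit and inhibition of aggregation exceeds 20%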;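 also: compound exposure lasted 3 days before fixation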;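 as to nuclei count: percent of the per-plate median nuclei count of sample wells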). Particulars: exon1htt(103Q)mCFP cell line, aggregate imaging, at 2 µM; inhibition of aggregation: stronger effect = higher value; nuclei count: measured here: cell count, toxicity.
Assay [3] is described as follows: endothelial E-selectin expression blockers – imaging, HUVEC, immunofluorescence, MLSMR starter and 10KST1 sets, primary screen (AID 487;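 active = visually confirmed hit in the image check and inhibition above 20%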;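 as to inhibition: signal is fraction of cell area covered by stained E-selectin grains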;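 as to nuclei count: 100% = median nuclei count of all wells on the same plate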). To be noted: HUVEC TNFalpha-induced E-selectin immunofluorescence imaging, at 2 µM; inhibition: stronger effect = higher value; nuclei count: measured here: cell number, toxicity.
The nature of assay [4]: Primary imaging screen for DUSP6 inhibitors that restore phospho-Erk in transfected HeLa cells, chemical complementation (AID 609;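 active = compounds giving at least 50% inhibition in the cell-based MKP-3 phosphatase rescue imaging test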;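 as to inhibition: phospho-Erk level distribution per well compared with pooled transfected vehicle control wells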). To be noted: HeLa MKP-3 transfected, phospho-Erk imaging KS statistic, at 10 µM, cells stimulated with TPA for 15 min.
The target of assay [5] is Dual specificity protein phosphatase 6 (Homo sapiens) (UniProt Q16828). The description is as above. Particulars: HeLa MKP-3 transfected, phospho-Erk imaging KS statistic; at 10 µM; stronger effect = higher value; cells stimulated with TPA for 15 min.
In assay [6] the target is Voltage-gated potassium channel subunit beta-2 (Rattus norvegicus) (UniProt P62483). The experiment in a line: inhibitors of rat Kvbeta2 reductase activity – biochemical, NADPH fluorescence, primary screen (AID 622;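 active = fluorescence slope higher than the sample average by over 3 SD, cut at about -0.22 in these data, passing the limit was not always enough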;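 also: slope of raw intensity against log time taken from 70 to 1610 s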). Particulars: recombinant KvBeta, 4-cyanobenzaldehyde reduction, at 10 µM, stronger effect = higher value.
Assay [7] has the same target. The experiment in a line: enhancers of rat Kvbeta2 NADPH turnover – biochemical, NADPH fluorescence, primary screen (AID 623;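 active = NADPH fluorescence slope more negative than the mean of all samples by about 3 SD, 99.7% confidence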;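 also: fluorescence intensity change per second fitted from 20 to 320 s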). Particulars: Recombinant KvBeta, NADPH fluorescence decrease slope, 10 min; at 10 µM; stronger effect = lower value.
The target of assay [8] is Alpha-2C adrenergic receptor (Homo sapiens) (UniProt P18825). Description: compounds altering alpha2C-coupled GIRK flux – cell-based, HEK293 alpha2C/GIRK1/2, thallium flux, primary screen (AID 624;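 active = fluorescence slope after compound addition differing from the mean of all screened samples at 99.7% confidence, in either direction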;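 also: slope of fluorescence ratio to pre-addition baseline per second over 15 to 24 s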). Particulars: thallium flux BTC fluorescence, at 10 µM, actives lie on both sides.
Assay [9] can be described thus: inhibitors of larval lipid processing in zebrafish, primary screen, whole organism, PED6 fluorescence, gall bladder and intestine (AID 686;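 active = a full or partial loss of lipid-probe fluorescence in the fish gall bladder, intestine or both, judged by eye; inactive = no fluorescence loss, or compound toxic to the fish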;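 also: larvae 5 to 7 days old with five fish per well; signal comes from phospholipase A2 cleavage of quenched PED6 carried via bile; overnight exposure to compound and PED6 before scoring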). To be noted: Zebrafish larvae PED6 lipid processing, fluorescence scoring; screened at 20 µM (by protocol).
Assay [10] is described as follows: loss of swimming-algae plug formation – whole organism, Chlamydomonas reinhardtii, WT vs cilia-less mutant, absorbance, 96-well, primary screen (AID 463189).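 Also: 0% = wild type cc124 cells in DMSO and 100% = ciliumless bld1 mutant cells.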 Particulars: Chlamydomonas reinhardtii gravitaxis, OD600 absorbance, 2 days; at 10 µM; stronger effect = higher value.
The nature of assay [11]: blockers of RIG-like receptor reporter activation – cell-based, Sendai virus stimulus, luciferase, 10K MLSCN set, TLR/RLR signaling modifier project, primary screen (AID 602276;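 active = inhibition at or above 50% at 10 µM; inactive = inhibition below 50%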;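 also: firefly luciferase from ISG56 promoter only with Renilla not read in this screen; 0% = Sendai virus plus DMSO and 100% = medium plus DMSO without virus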). To be noted: HEK293 RL24 IRF3 luciferase reporter, at 10 µM, stronger effect = higher value. (In general: Reporter assays use an easily measured gene product as a stand-in for the process of interest.)
A short description of assay [12]: TLR3 IRF3 reporter activation blockers – cell-based, poly I:C stimulus, luciferase, 10K MLSCN set, primary screen (AID 602277;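 active = inhibition of the reporter signal at or above 50%; inactive = inhibition below 50%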). Particulars: HEK293-TLR3 RL24 IRF3 luciferase reporter, at 10 µM, stronger effect = higher value.
Where [13] appears, read: measured here: cell density z-score.
Setting [14] is: measured here: nuclear c-Myc green intensity z-score.
[15] abbreviates: measured here: nuclear pErk red intensity z-score, stronger effect = higher value.

Where “and” joins values, the source holds several entries; their conditions need not be identical. Identical values can stand only once. Calls of active or inactive are those of the source.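 The calls were made as follows, unless noted: active = inhibition at or above 50% relative to wild type and mutant plate controls; inactive = inhibition below 50%.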

Chain of Dual specificity protein phosphatase 6 (Homo sapiens) (Q16828 whole entry, looked up): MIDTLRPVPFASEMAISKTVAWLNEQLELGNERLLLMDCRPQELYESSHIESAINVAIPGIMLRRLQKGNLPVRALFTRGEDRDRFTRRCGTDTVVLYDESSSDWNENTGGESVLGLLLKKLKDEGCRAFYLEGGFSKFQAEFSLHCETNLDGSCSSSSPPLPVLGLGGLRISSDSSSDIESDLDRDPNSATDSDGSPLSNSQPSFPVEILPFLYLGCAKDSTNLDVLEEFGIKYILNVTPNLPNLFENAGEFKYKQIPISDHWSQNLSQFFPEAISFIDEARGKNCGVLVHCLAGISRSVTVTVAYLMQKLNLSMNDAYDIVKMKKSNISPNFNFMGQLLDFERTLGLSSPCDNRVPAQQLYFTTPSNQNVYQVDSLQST
Chain of Alpha-2C adrenergic receptor (Homo sapiens) (P18825 whole entry, looked up): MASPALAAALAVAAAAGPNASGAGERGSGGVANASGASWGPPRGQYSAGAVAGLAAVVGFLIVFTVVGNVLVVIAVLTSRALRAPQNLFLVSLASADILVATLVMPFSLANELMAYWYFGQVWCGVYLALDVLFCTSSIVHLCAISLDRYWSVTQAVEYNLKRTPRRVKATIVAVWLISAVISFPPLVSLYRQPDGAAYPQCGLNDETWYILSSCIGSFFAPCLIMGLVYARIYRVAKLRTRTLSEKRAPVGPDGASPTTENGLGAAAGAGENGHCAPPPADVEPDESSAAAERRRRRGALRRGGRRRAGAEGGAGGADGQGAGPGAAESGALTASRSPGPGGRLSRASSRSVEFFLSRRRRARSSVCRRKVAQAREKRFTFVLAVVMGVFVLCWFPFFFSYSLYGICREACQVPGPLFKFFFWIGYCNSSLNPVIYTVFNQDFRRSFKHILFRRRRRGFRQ
Chain of Voltage-gated potassium channel subunit beta-2 (Rattus norvegicus) (P62483 whole entry, looked up): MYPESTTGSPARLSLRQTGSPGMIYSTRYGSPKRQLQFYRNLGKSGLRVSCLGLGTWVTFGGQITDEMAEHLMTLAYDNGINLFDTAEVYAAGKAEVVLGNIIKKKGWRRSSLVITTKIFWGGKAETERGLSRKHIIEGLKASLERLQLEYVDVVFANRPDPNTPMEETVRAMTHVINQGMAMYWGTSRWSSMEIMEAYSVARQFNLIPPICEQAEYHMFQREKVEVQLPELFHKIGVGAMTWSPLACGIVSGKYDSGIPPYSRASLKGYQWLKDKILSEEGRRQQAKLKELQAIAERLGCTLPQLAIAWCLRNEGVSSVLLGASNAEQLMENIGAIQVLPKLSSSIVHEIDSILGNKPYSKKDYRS

On to `OCCN(CCO)c1nc(N2CCCCC2)c2nc(N(CCO)CCO)nc(N3CCCCC3)c2n1`, for which, in assay [1], the cell count came out at 547. For the same compound, the inhibition in assay [1] is -6.1% (inactive); in assay [3], -59.7% (inactive); in [5], -0.493% (inactive); in [10], 1.16% (inactive) and 19.1% (inactive); in [11], 10.6% (inactive); in assay [12], -14.4% (inactive). Further, the inhibition of aggregation in [2] is -4% (inactive). The results for the nuclei count in assay [2] and in assay [3] were 110% and 134%, respectively. The values for the z-score in assay [4] (setting [13]), in [4] (setting [14]) and in assay [4] (setting [15]) were 0.412, 0.0897 and 0.61, respectively. In assay [6], the fluorescence slope was -0.056 (active). Moreover, the NADPH fluorescence slope in [7] is -1.2e-07 (inactive). Further, the slope in assay [8] was 0 (inactive). In [9], the call was inactive.
For the compound `CCOC(=O)CSC1=C(C#N)C(=O)NC(c2ccc(OC)c(OC)c2)S1` (stereo not given), in assay [1], the cell count stood at 561. Also, the inhibition in assay [1] was -4.2% (inactive); in assay [3], -41.1% (inactive); in assay [5], -13.3% (inactive); in assay [10] it was -1.59% (inactive); in assay [11], 12% (inactive); in assay [12], 11.8% (inactive). The inhibition of aggregation in assay [2] is 12.1% (inactive). Also, the nuclei count in assay [2] stood at 88.7%; in assay [3], 135%. Besides, the figures for the z-score in [4] (setting [13]), in [4] (setting [14]) and in assay [4] (setting [15]) were -1.42, 2.48 and 0.606, respectively. Moreover, the fluorescence slope in assay [6] is -0.509 (inactive). In addition, in assay [7], the NADPH fluorescence slope was -5e-05 (inactive). Further, in assay [8], the slope was 0.00555 (inactive). For the same compound, the result in assay [9] was inactive.
`C[C@]12C[C@H](O)[C@H]3[C@@H](CCC4=CC(=O)CC[C@@]43C)[C@@H]1CC[C@@H]2C(=O)CO`: the cell count in [1] came out at 627. The inhibition in [1] is -3.6% (inactive); in [3], -37.7% (inactive); in [5], 9.37% (inactive); in assay [10], 3.78% (inactive) and -16.2% (inactive); in assay [11], 5.57% (inactive); in assay [12] it was 32.8% (inactive). For the same compound, the inhibition of aggregation in assay [2] is -21.5% (inactive). The nuclei count in [2] is 101%; in assay [3], 102%. In addition, the figures for the z-score in assay [4] (setting [13]), in assay [4] (setting [14]) and in assay [4] (setting [15]) were 0.905, 0.0812 and -0.546, respectively. In addition, the fluorescence slope in assay [6] was -0.526 (inactive). For the same compound, in assay [7], the NADPH fluorescence slope was -4.5e-06 (inactive). Further, the slope in assay [8] was 0.00481 (inactive). Further, the compound was classed as inactive in [9].
On to `CCOC(=O)N1CCN(c2ncnc3c2[nH]c2ccc(OC)cc23)CC1`, for which the cell count in assay [1] was 520. Further, the inhibition in [1] was -6% (inactive); in assay [3] it was 6.4% (inactive); in [5], 0.671% (inactive); in assay [10], 8.03% (inactive); in assay [11], -1.93% (inactive); in assay [12] it was -5.19% (inactive). The inhibition of aggregation in assay [2] was 2.6% (inactive). Further, the nuclei count in assay [2] stood at 109%; in assay [3] it was 100%. Also, the z-score in [4] (setting [13]) was 1.15; in [4] (setting [14]) it was -0.635; in [4] (setting [15]), 1.15. Besides, in assay [6], the fluorescence slope was -0.222 (inactive). Besides, the NADPH fluorescence slope in assay [7] is -4.8e-05 (inactive). In addition, the slope in assay [8] was 0.00434 (inactive). Moreover, in assay [9], the compound was classed as inactive.
In the case of `CCOC(=O)N1CCC(=C2c3ccc(Cl)cc3CCc3cccnc32)CC1`, in assay [1], the cell count was found to be 695. Besides, the inhibition in assay [1] is -7.4% (inactive); in assay [3] it was -79.3% (inactive); in [5] it was 27.1% (inactive); in assay [10] it was -6.14% (inactive) and -3.57% (inactive); in assay [11], -15.2% (inactive); in [12] it was -34% (inactive). Also, the inhibition of aggregation in assay [2] is -15% (inactive). In addition, the values for the nuclei count in assay [2] and in [3] were 106% and 132%, respectively. In addition, the results for the z-score in assay [4] (setting [13]), in assay [4] (setting [14]) and in assay [4] (setting [15]) were 1.11, 0.137 and -0.637, respectively. The fluorescence slope in assay [6] is -0.512 (inactive). The NADPH fluorescence slope in assay [7] is -3.2e-05 (inactive). The slope in assay [8] was 0.00337 (inactive). The outcome in assay [9] is “inactive; toxic”.
On to `CCCCn1cnc2c(c1=O)c1nc3ccccc3nc1n2Cc1ccc2c(c1)OCO2`, for which, in assay [1], the cell count turned out to be 588. For the same compound, the inhibition in assay [1] is -2% (inactive); in assay [3], -78% (inactive); in assay [5], -4.7% (inactive); in assay [10] it was 10.8% (inactive); in assay [11], 7.61% (inactive); in [12] it was 1.84% (inactive). The inhibition of aggregation in assay [2] is -18.6% (inactive). The nuclei count stood at 101% in assay [2] and 129% in assay [3]. Moreover, the z-score in assay [4] (setting [13]) was 0.775; in [4] (setting [14]) it was -1.04; in assay [4] (setting [15]) it was -0.0661. Further, in assay [6], the fluorescence slope is -0.159 (inactive). The NADPH fluorescence slope in assay [7] was 1.1e-05 (inactive). The slope in assay [8] was 0.00729 (inactive). Besides, the compound was called inactive in [9].
In the case of `N=c1nc(N2CCCCC2)cc(N)n1O`, the cell count in assay [1] is 660. Besides, the inhibition in assay [1] was 0.9% (inactive); in [3], -58.5% (inactive); in [5], 25.7% (inactive); in [10] it was 1.56% (inactive) and -3.08% (inactive); in [11], 9.96% (inactive); in assay [12], 34.6% (inactive). Moreover, in assay [2], the inhibition of aggregation was -1.2% (inactive). Moreover, the nuclei count in [2] is 114%; in [3], 138%. Besides, the z-score in assay [4] (setting [13]) is -0.689; in assay [4] (setting [14]), -0.0187; in [4] (setting [15]), 0.315. The fluorescence slope in assay [6] was -0.46 (inactive). Further, in assay [7], the NADPH fluorescence slope is -6e-05 (inactive). In assay [8], the slope was 0.00444 (inactive). The compound was called inactive in assay [9].
For `Cc1ncc([N+](=O)[O-])n1CC(O)CCl` (stereo not given), in [1], the cell count was 546. The inhibition was -5% (inactive) in [1]; -91.7% (inactive) in [3]; 3.45% (inactive) in assay [5]; -0.632% (inactive) in assay [10]; -0.807% (inactive) in assay [11]; 16.6% (inactive) in assay [12]. For the same compound, the inhibition of aggregation in assay [2] was -12.8% (inactive). Also, the results for the nuclei count in assay [2] and in assay [3] were 100% and 114%, respectively. For the same compound, the z-score in assay [4] (setting [13]) was 0.947; in [4] (setting [14]) it was -1.73; in [4] (setting [15]), -1.47. In assay [6], the fluorescence slope is -0.5 (inactive). In addition, the NADPH fluorescence slope in assay [7] was 2.8e-05 (inactive). The slope in assay [8] was 0.00498 (inactive). For the same compound, the outcome in assay [9] was inactive.
As for `Cc1csc(NC(=O)CSc2nsc(SCC(=O)Nc3nc(C)cs3)c2C#N)n1`, the cell count in [1] amounted to 655. Besides, the inhibition was -10.4% (inactive) in [1]; -15.8% (inactive) in assay [3]; 6.51% (inactive) in assay [5]; 2.21% (inactive) in assay [10]; -8.75% (inactive) in [11]; -83.6% (inactive) in assay [12]. In addition, in assay [2], the inhibition of aggregation was 12.2% (inactive). The nuclei count came to 105% in assay [2] and 141% in [3]. Besides, the z-score is -1.33 in [4] (setting [13]), 0.375 in [4] (setting [14]) and -0.579 in assay [4] (setting [15]). Further, in assay [6], the fluorescence slope is -0.37 (inactive). Besides, the NADPH fluorescence slope in assay [7] was -3.7e-05 (inactive). Besides, the slope in [8] is 0.00462 (inactive). Besides, in [9], the call was inactive.
With `CCOC(=O)c1c(C)n(C)c2ccc(O)c(S(=O)(=O)c3ccccc3)c12`, the cell count in [1] was determined as 278. Moreover, the inhibition is -3.6% (inactive) in assay [1]; -19.6% (inactive) in assay [3]; -8.76% (inactive) in assay [5]; -15.5% (inactive) in assay [10]; 21.8% (inactive) in [11]; 27% (inactive) in assay [12]. For the same compound, the inhibition of aggregation in assay [2] was -0.2% (inactive). Moreover, the nuclei count in assay [2] worked out at 103%; in [3], 109%. Further, the z-score in [4] (setting [13]) is -0.746; in assay [4] (setting [14]), 0.777; in assay [4] (setting [15]), 1.13. In assay [6], the fluorescence slope is -0.458 (inactive). For the same compound, in assay [7], the NADPH fluorescence slope is -0.000154 (inactive). For the same compound, the slope in assay [8] is 0.00656 (inactive). Besides, the outcome in assay [9] was inactive.

For the origin of these results see PubChem BioAssay.
